# Compound activity deposited in PubChem by National Center for Advancing Translational Sciences (NCATS).
# The list is not random: actives were taken first. Their share in the collection is about 19%.
# HT1080 IDH1KD tx = qHTS for induction of synthetic lethality in tumor cells producing 2HG: qHTS for the HT-1080-IDH1KD cell line; HT-1080 IDH1 knockdown viability, ATP luminescence, 48 h; actives 2% (n = 360,000); Potency, µM (top dose mostly 46.1 µM), inactives show top-dose activity, negative = toxicity, hits mostly cytotoxic; AID 686971, 2013;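 also: 0% = DMSO wells and -100% = cell-free medium wells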
#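 In this qHTS, HT-1080 cells depleted of IDH1 are exposed for 48 h at 37 °C to compound titrations. Toxicity is scored from CellTiter-Glo luminescence, with DMSO as full viability and medium alone as none.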
# HT1080NT lethal = qHTS for induction of synthetic lethality in tumor cells producing 2HG: qHTS for the HT-1080-NT fibrosarcoma cell line. HT-1080-NT fibrosarcoma viability, CellTiter-Glo ATP luminescence, 48 h. Potency, µM (series often up to 46.1 µM), for inactives: top-dose activity, negative = less viability, usual class: cytotoxic. actives 1.6% (n = 360,000). AID 686970, 2013;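 also: NT is the 2HG producing partner of a matched IDH1 knockdown line; 0% = DMSO-treated cells and -100% = media-only wells without cells; nearly all actives have a fitted effect of over 55% in size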
#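 HT-1080-NT fibrosarcoma cells (2HG-overproducing), 750 cells/well in RPMI with 5% FBS, dosed after 2 h and incubated 48 h at 37C. CellTiter-Glo luminescence normalized to DMSO and no-cell wells; concentration-response curves fitted and classed.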
# TDP1 cell CPT = qHTS for Inhibitors of human tyrosyl-DNA phosphodiesterase 1 (TDP1): qHTS in cells in presence of CPT; chicken DT40 Tdp1-/-;hTDP1 cells + 20 nM CPT, ATP luminescence, 48 h; Potency, µM (series often up to 46.2 µM), inactives show top-dose activity change, negative = growth inhibition, most hits filed as inhibitors; actives 12% (n = 420,000); AID 686979, 2013; also: nearly all actives have a fitted effect of over 55% in size
#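 Cell growth measured by CellTiter-Glo luminescence after a minimum 48 h, 37 C compound exposure with 20 nM CPT in Tdp1-knockout DT40 cells stably expressing hTDP1, seeded 400/well; qHTS titration format.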
# KB-V1 MDR tox = qHTS assay for MDR1-selective chemotherapeutics: Primary screen using the drug-selected MDR subline cells KB-V1; KB-V1 MDR cells viability, CellTiter-Glo, 72 h; Potency, µM (doses to about 46.1 µM), actives largely listed as cytotoxic; actives 3.4% (n = 400,000); also: nearly all actives have a fitted effect of over 60% in size
#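 Cytotoxicity toward P-gp-expressing KB-V1 cells was determined as loss of CellTiter-Glo luminescence after 72 h at 37 degrees C. Compounds were tested in quantitative HTS format across a concentration range, with curves fitted to normalized data.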
# DT40 TDP1 no CPT = qHTS for Inhibitors of human tyrosyl-DNA phosphodiesterase 1 (TDP1): qHTS in cells in absence of CPT; DT40 Tdp1-/- hTDP1 cells, no CPT, ATP luminescence, 48 h; Potency, µM (titrated, usually from 46.2 µM), for inactives: top-dose activity change, negative = growth inhibition, usual class: inhibitors; actives 15% (n = 420,000); AID 686978, 2013; also: nearly all actives have a fitted effect of over 55% in size
#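 Luminescent ATP content (CellTiter-Glo) served as the growth readout. Knockout chicken DT40 cells expressing human TDP1 were exposed to compounds without camptothecin for a minimum 48 hr at 37 °C.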
# KB-3-1 tox = qHTS assay for MDR1-selective chemotherapeutics: Primary screen using the parental adenocarcinoma cell KB-3-1 | KB-3-1 viability, CellTiter-Glo ATP luminescence, 72 h | Potency, µM (top dose mostly 46.1 µM), hits mostly cytotoxic | actives 1.4% (n = 400,000); also: nearly all actives have a fitted effect of over 60% in size
#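 72 h, 37 °C compound treatment of KB-3-1 parental cells; CellTiter-Glo added, 10 min, luminescence read. Data corrected against DMSO-only plates and normalized before curve fitting.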
# The depositor's hits bear a star; i = inactive; ? = inconclusive; nt = not tested or not shown. Calls follow the shape of the dose curve; as a rule, active = well fitted curve in the direction sought with a large enough effect; inconclusive = small, poorly fitted or top-dose-only effect, or another doubt; inactive = no such curve, though single readings can be large; an effect the other way counts as inactive or inconclusive. Unless noted, % is scaled to controls: 0 for no effect and ±100 for the full control effect; potency is read from the fitted curve at half-maximal effect.
SMILES,HT1080 IDH1KD tx,HT1080NT lethal,TDP1 cell CPT,KB-V1 MDR tox,DT40 TDP1 no CPT,KB-3-1 tox
Nc1nc(SCc2ccccn2)c2ncn(C3OC(CO)C(O)C3O)c2n1 (configuration not stated),4%,-1%,-5%,i,-3%,?
Cc1ccc(S(=O)(=O)NCC(=O)N(c2ccccc2)C(C(=O)NCc2ccccc2)c2ccco2)cc1 (configuration not stated),-4%,-2%,?,2.3µM*,18µM*,i
Cc1ccc(-c2ccc(=O)n(CCC(=O)N3CCN(c4ccccc4)CC3)n2)cc1,-22%,-3%,1%,i,?,i
COc1ccccc1N1CCN(C(=O)Nc2cccc(C)c2)CC1,3%,9%,9%,i,?,i
C[C@H](CO)N1C[C@H](C)[C@@H](CN(C)C(=O)Oc2ccccc2)OCc2cn(nn2)CCCC1=O,-1%,1%,-4%,i,-14%,i
O=C(Cn1ncc2c3ccccc3n(Cc3ccccc3F)c2c1=O)NCC1CCCO1 (configuration not stated),-9%,-9%,?,i,?,i
CCOc1ccc(CCNC(=O)c2c3c(nc4ccccc24)C(=O)N(C2CCCCC2)C3)cc1,nt,nt,16µM*,i,21µM*,i
COc1ccc(C2CC(=O)c3cnc(NC(=O)c4ccccc4)nc3C2)c(OC)c1 (configuration not stated),-26%,-16%,6.5µM*,?,7.3µM*,?
CCc1ccc2c(c1)N(CC(C)CN(C)C)c1ccccc1S2 (configuration not stated),nt,nt,?,nt,15µM*,nt
COc1ccccc1CNc1nc(NCc2ccc3occc3c2)c2sccc2n1,?,16µM*,21µM*,i,21µM*,i
COc1ccc(-c2noc(CCC(=O)Nc3cc(Cl)c(OC)cc3OC)n2)cc1,?,-26%,?,i,18µM*,i
CCCCc1c(C)nc2ccc(OC)cc2c1SCCC(=O)O,-17%,5%,5%,i,-17%,i
Cc1ccc(S(=O)(=O)C/N=C(/NC(=S)N(c2ccccc2)c2ccccc2)c2ccccc2)cc1,2%,-3%,?,?,-15%,i
Cc1ccc(NS(=O)(=O)c2ccc3c(c2)CCN3C(=O)C2CC2)c(C)c1,nt,nt,?,i,21µM*,i
COCCCNc1ncnc2onc(-c3ccc(F)cc3)c12,nt,nt,4%,i,?,i
O=C(COC(=O)c1ccccc1NS(=O)(=O)c1cccs1)NCC12CC3CC(CC(C3)C1)C2,-9%,3%,?,15µM*,?,i
COc1cccc(C2CNC3(CCCC(C)C3)c3[nH]c4ccccc4c32)c1OC (configuration not stated),?,?,?,?,23µM*,i
COCCNC(=O)COC(=O)c1cccnc1SC,17%,9%,18µM*,?,-108%,i
CCOC(=O)c1scc(-c2ccccc2)c1S(=O)(=O)N1CCN(c2ccccc2OC)CC1,nt,nt,8.2µM*,?,13µM*,i
